# Most compounds without a hit are left out; they make up all but 6.9% or so of the library.
# JMJD2A Tudor inh: inhibitors of human JMJD2A Tudor domain | AlphaScreen JMJD2A-Tudor / H3K4me3 peptide binding | O75164 | Potency, µM (doses to about 114 µM), usual class: inhibitors | actives 4.4% (n = 390,000) | AID 504339; note: nearly all actives have a fitted effect of over 50% in size
# Target sequence (O75164 whole entry, looked up, the tested form may be a part): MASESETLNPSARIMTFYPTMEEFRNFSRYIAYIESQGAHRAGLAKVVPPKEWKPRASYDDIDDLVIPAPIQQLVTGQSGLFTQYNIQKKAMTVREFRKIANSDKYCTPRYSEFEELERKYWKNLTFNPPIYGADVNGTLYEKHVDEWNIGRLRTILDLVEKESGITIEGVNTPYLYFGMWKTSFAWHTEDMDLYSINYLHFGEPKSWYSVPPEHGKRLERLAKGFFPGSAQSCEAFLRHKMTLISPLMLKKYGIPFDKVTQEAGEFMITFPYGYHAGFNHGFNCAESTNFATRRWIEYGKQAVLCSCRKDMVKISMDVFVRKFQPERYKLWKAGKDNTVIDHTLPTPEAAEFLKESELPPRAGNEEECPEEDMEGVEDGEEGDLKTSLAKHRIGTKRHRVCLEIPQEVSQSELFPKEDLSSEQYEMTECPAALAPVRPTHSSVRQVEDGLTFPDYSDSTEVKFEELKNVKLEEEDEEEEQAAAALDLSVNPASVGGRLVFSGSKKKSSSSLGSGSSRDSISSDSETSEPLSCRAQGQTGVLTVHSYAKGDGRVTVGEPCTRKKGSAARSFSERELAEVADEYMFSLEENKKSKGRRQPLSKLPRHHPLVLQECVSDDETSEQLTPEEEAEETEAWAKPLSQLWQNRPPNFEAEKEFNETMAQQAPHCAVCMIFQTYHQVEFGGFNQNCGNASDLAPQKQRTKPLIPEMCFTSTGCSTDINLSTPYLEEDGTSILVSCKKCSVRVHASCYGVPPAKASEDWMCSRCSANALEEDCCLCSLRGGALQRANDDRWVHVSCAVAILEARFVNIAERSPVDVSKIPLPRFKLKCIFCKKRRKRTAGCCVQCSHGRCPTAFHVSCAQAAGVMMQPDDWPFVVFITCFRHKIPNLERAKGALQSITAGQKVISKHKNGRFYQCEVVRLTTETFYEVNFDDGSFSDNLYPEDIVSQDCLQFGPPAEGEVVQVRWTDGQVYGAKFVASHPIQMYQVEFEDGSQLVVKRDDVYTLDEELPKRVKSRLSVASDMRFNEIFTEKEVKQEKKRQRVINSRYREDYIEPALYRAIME
# HP1b chromo inh: inhibitors of HP1-beta chromodomain binding to methylated histone tails; P83916; AlphaScreen HP1-beta / biotin-H3K9me3 peptide binding; Potency, µM (series often up to 114 µM), actives largely listed as inhibitors; actives 0.56% (n = 390,000); note: nearly all actives have a fitted effect of over 70% in size
#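 AlphaScreen: HP1-beta (50 nM) preformed 30 min with biotin-H3(1-18)K9me3 peptide (50 nM) in PBS pH 7.4, 0.01% Tween-20. Compound added for 30 min at RT, then streptavidin donor/nickel chelate acceptor beads (10 ug/mL) for 30 min.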
# VDR inhibitor: blocks the human vitamin D receptor; Potency, µM, usual class: inhibitors; VDR-SRC2-3 peptide fluorescence polarization, 2 h; actives 0.93% (n = 400,000)
#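 Signal is fluorescence polarization, reporting how far test compounds block the interaction of VDR with the SRC2-3 coregulator peptide after a 2 h room-temperature incubation.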
# PLK1 PBD block: blocks phosphopeptide binding to human PLK1 polo-box domain; actives 2.8% (n = 360,000); AID 720504; Potency, µM, usual class: inhibitors; Plk1 PBD binding of FITC phosphopeptide, fluorescence polarization; P53350; note: series mostly up to about 57 µM; nearly all actives have a fitted effect of over 65% in size
# BAZ2B inh: inhibitors of human BAZ2B bromodomain; Q9UIF8; AlphaScreen BAZ2B-H3K14Ac peptide displacement; Potency, µM (doses to about 114 µM), usual class: inhibitors; actives 4.4% (n = 360,000); AID 504333; note: nearly all actives have a fitted effect of over 60% in size
#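 Protein-peptide AlphaScreen: BAZ2B 50 nM, b-H3K14Ac 50 nM, 1x PBS pH 7.4 + 0.01% Tween-20. Preincubation 30 min RT; cpd 30 min RT (top 110 uM); beads 20 min RT, light-protected.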
# L3MBTL1 inh-1: inhibitors of human L3MBTL1 | Q9Y468 | AlphaScreen L3MBTL1–H3K9me1 peptide binding | Potency, µM (highest dose often 57.1 µM), most hits filed as inhibitors | actives 0.66% (n = 230,000) | AID 485360; note: nearly all actives have a fitted effect of over 60% in size
#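 First, the protein-peptide complex forms for 30 min at room temperature (L3MBTL1 50 nM, biotinylated H3K9me1 peptide 75 nM). Next, compounds are pin-transferred and incubated 30 min. Finally, AlphaScreen beads are added and read after 30 min.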
# L3MBTL1 inh-2: L3MBTL1 binding inhibition validated; L3MBTL1 methyl-lysine binding inhibition, biochemical qHTS; Potency, µM, usual class: inhibitors; shares compounds with L3MBTL1 inh-1; actives 91% (n = 500); note: nearly all actives have a fitted effect of over 70% in size
# AlphaScreen ctr2: interferes with AlphaScreen signal in L3MBTL1 counterscreen; 500 tested, under 10 active; shares compounds with L3MBTL1 inh-1; Potency, µM (highest dose often 57.1 µM), actives largely listed as inhibitors; AlphaScreen counterscreen, signal inhibition
# A number is an active result; . = inactive; ? = inconclusive; / = no result shown. Calls come from the whole dose curve; as a rule, active = well fitted curve in the direction sought with a large enough effect; inconclusive = small, poorly fitted or top-dose-only effect, or another doubt; inactive = no such curve, though single readings can be large; an effect the other way counts as inactive or inconclusive.
SMILES,JMJD2A Tudor inh,HP1b chromo inh,VDR inhibitor,PLK1 PBD block,BAZ2B inh,L3MBTL1 inh-1,L3MBTL1 inh-2,AlphaScreen ctr2
Cc1ccc(C(=O)N/C(=C\c2cccs2)C(=O)NCCc2c[nH]c3ccccc23)cc1C,?,.,.,.,?,.,/,/
O=C(Nc1ccc(S(=O)(=O)Nc2ncccn2)cc1)c1ccc2ncsc2c1,35µM,.,.,.,40µM,20µM,?,.
COc1ccccc1Cn1c(CNS(=O)(=O)c2cccc([N+](=O)[O-])c2)nc2cccnc21,?,.,.,/,.,/,/,/
C#CCOCCOCCOCCNc1nc(N2CCN(C(=O)[C@H](CCCCN)n3cc(CN)nn3)CC2)nc(N2CCN(C(=O)[C@H](CC(N)=O)n3cc(C(N)[C@H](C)CC)nn3)CC2)n1 (stereo partly drawn),40µM,.,.,.,/,.,/,/
Cc1ccc(Cn2c(C(C)Nc3nc(-c4ccc(F)cc4)cs3)nc3cc(C(=O)NCCCO)ccc32)cc1 (stereo not drawn),.,.,.,.,/,/,/,/
O=[N+]([O-])c1ccccc1/C=N/N1CCN(c2ccc(Cl)cc2)CC1,?,?,.,.,14.1µM,?,/,/
CN(C)CCC(=O)c1cccc(Br)c1,.,?,?,9.47µM,.,.,/,/
O=C(O)[C@H](Cc1ccccc1)NC(=O)N1CCN(c2cccc(C(F)(F)F)c2)CC1,.,.,.,.,.,.,/,/
CCOc1ccc(CCNC(=O)CCCc2nnc3n(C)c(=O)c4sccc4n23)cc1OCC,.,.,.,/,.,/,/,/
CCOC(=O)c1sc(N2C(=O)C(O)=C(C(=O)c3ccc(C)o3)C2c2cccc([N+](=O)[O-])c2)nc1C (stereo not drawn),?,.,?,24µM,?,/,/,/
O=C(NCc1ccc(Cl)cc1)c1ccc2nc[nH]c2c1,.,.,?,29.9µM,.,.,/,/
COCOCCn1cc(CN2CCS(=O)(=O)N(Cc3ccc(-c4ccc(Cl)c(Cl)c4)cc3)C(C)C2=O)nn1 (stereo not drawn),/,/,/,.,/,/,/,/
CC(C)NC(=S)NNc1ncnc2sc3c(c12)CC(C)(C)OC3,.,.,.,.,/,/,/,/
COc1cc(OC)c(C2C=CC(=O)CC2)c(OC)c1 (stereo not drawn),/,/,/,.,/,/,/,/
CCOC(=O)c1c(C)[nH]c(N=Nc2cc(C(=O)O)cc(C(=O)O)c2)c1C,.,.,.,.,?,/,/,/
COc1ccc2nc(-n3c(O)c(C4=c5ccccc5=NC4=O)[nH]c3=S)sc2c1,?,?,.,?,13µM,3.2µM,3.4,?
COC(=O)c1ccccc1NC(=O)c1noc2c1CCC2,50µM,?,.,?,50µM,28µM,9.5,.
Cc1ccc(N=Nc2ccc(O)c3ncccc23)cc1,?,?,.,.,?,40µM,17,?
CSCCC(NS(=O)(=O)c1ccc(C)c(C(=O)O)c1)C(=O)O (stereo not drawn),.,.,.,.,.,8.9µM,?,.
Cc1c(O)c(=O)c2ccccc2n1C,22µM,.,.,.,.,.,/,/
COc1ccccc1NC(=O)CSC(N)=O,?,.,22.4µM,.,.,/,/,/
COc1ccc(NC(=O)c2ccco2)cc1NC(=O)c1cccc(C)c1OC,20µM,.,?,/,?,/,/,/
CC(=O)c1ccc(NC(=O)Cn2ncc3c(C)n(Cc4ccc(F)cc4)c(C)c3c2=O)cc1,.,.,.,/,.,/,/,/
CCOc1ccc(S(=O)(=O)NCc2cccs2)cc1C(C)C,.,.,.,.,.,.,/,/
COc1cc(NC(=O)CCN2CCN(c3ccccc3)CC2)cc(OC)c1,.,.,.,/,.,/,/,/
SMILES,JMJD2A Tudor inh,HP1b chromo inh,VDR inhibitor,PLK1 PBD block,BAZ2B inh,L3MBTL1 inh-1,L3MBTL1 inh-2,AlphaScreen ctr2
Cc1ccc(CNc2ccc(-c3nc(C(C)C)no3)cc2[N+](=O)[O-])cc1,.,.,.,/,.,/,/,/
CCCC(O)(CCN1CCCCC1)c1ccc(OCC)cc1 (stereo not drawn),.,/,.,.,.,.,/,/
CCOC(=O)c1cnc2c(ccc3ccccc32)c1NCCCN(C)C,.,.,.,.,.,.,/,/
COc1ccc(-n2cccc2/C=C2\C(=N)N3N=C(c4ccco4)SC3=NC2=O)cc1,14µM,.,.,?,40µM,16µM,2.7,?
O=C(O)c1c2c(nc3ccccc13)/C(=C/c1ccc(O)cc1)CC2,56µM,.,.,19µM,40µM,4µM,1.5,.
COc1ccc(-c2nn3c(=O)cc(CN4CCN(C(=O)c5ccc(C(C)(C)C)cc5)CC4)nc3s2)cc1,.,.,.,/,.,/,/,/
CCn1c(CNC(=O)c2ccc(OC)cc2)nnc1SCC(=O)Nc1ccc(C)cc1,.,.,.,/,.,/,/,/
Oc1c(C(Nc2cccc(C(F)(F)F)c2)c2ccncc2)ccc2cccnc12 (stereo not drawn),32µM,.,?,?,20µM,22µM,21,.
CC(=O)Nc1ccc(S(=O)(=O)NCc2ccccn2)cc1,5.01µM,.,.,.,.,.,/,/
Cc1ccc(/C=C2\SC(N3CCN(C(c4ccccc4)c4ccccc4)CC3)=NC2=O)o1,?,.,?,.,?,14µM,15,.
CCOc1ncccc1C(=O)OCC(=O)c1c(N)n(C)c(=O)n(C)c1=O,.,.,.,.,.,.,/,/
CCc1ccc(-c2nc3c(c(SCc4ccc(F)cc4)n2)Cc2c(CO)cnc(C)c2O3)cc1,.,.,.,/,.,/,/,/
O=C(O)CCc1ccc(-c2cccs2)n1CCC(=O)O,.,.,.,.,?,4µM,17,.
COc1ccc(N2CCN(C3=CC(=O)N(c4cccc(Cl)c4)C3=O)CC2)cc1,?,?,.,.,11µM,.,/,/
CCOc1ccc(NC(=O)CCS(=O)(=O)c2cc3c4c(c2)CCN4C(=O)CC3)cc1,.,.,.,/,.,/,/,/
Cc1cccc(NC(=O)CSCc2nc3c(nnn3Cc3ccc(F)cc3)c(=O)[nH]2)c1C,.,.,.,.,?,.,/,/
Cn1nc(-c2ccccc2)c(-c2ccccc2)c(C(=O)Nc2ccccc2C(N)=O)c1=O,.,.,.,/,.,/,/,/
Cc1c(Cl)cccc1-c1ccc(CNCc2ccccn2)o1,?,.,.,.,25µM,?,/,/
CN(c1nnc(NC(=O)Nc2ccc(Br)cc2)s1)C1CCCCC1,.,.,.,/,.,/,/,/
c1ccc(-c2nc(-c3ccncc3)n[nH]2)nc1,2.8µM,.,.,.,2.5µM,3.2µM,4.7,.
Cc1cc(C(=O)O)ccc1-c1ccc(/C=C2\NC(=O)N(Cc3ccccc3Cl)C2=O)o1,45µM,?,?,17µM,45µM,18µM,7.5,.
